# Laboratory results from PubChem BioAssay AID624256 (NMMLSC, 2012).
# Out of some 360,000 compounds screened, about 3,700 (1%) were called active. Not shown: some 2% with an inconclusive outcome.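 How the source made its calls: active means normalized GFP-positive differentiation at or above the plate's own cutoff, the solvent-only control mean plus 3 SD; inconclusive means no clear call, values can overlap the other calls; inactive means the rest.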 Only a selection was taken, and actives are over-represented in it overall.
# Assay: HoxA9-arrested leukemia cell differentiation promoters – flow cytometry, MLPCN library, primary screen (AID 624256);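 on GFP+ MAC1+ double positive: cells exposed to compound for four days before flow analysis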;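 on normalized GFP-positive differentiation: cells exposed to compound for four days before flow analysis; 0% = DMSO wells and 100% = fulvestrant positive control at 5 µM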
# Settings: ER-HoxA9 myeloid progenitors, lysozyme-GFP differentiation, at 10 µM; GFP+ MAC1+ double positive: measured here: differentiation confirmed by MAC1 staining, stronger effect = higher value; normalized GFP-positive differentiation: stronger effect = higher value
SMILES,GFP+ MAC1+ double positive [%],normalized GFP-positive differentiation,outcome
OCC#CC[N+]1(CC#Cc2ccccc2)CCCC1,1.2,7.55% (active),
CC(C)Nc1nc(Cl)nc(NC(C)C)n1,0.1,,inactive
Cc1ccccc1NC(=O)COC(=O)c1cc(C)n(C2CC2)c1C,1.3,,inactive
CN1CCC[C@@H]1CCO[C@](C)(c1ccccc1)c1ccc(Cl)cc1,3.2,,inactive
CNC(=O)O/N=C(\N)Cc1csc2ccc(Cl)cc12,0.2,,inactive
CC1C2Cn3c(nc4ccccc43)C1N(C)O2 (stereo not given),1.5,,inactive
COc1ccc(N=Cc2c(O)n(C)c(=O)[nH]c2=O)cc1,0.4,,inactive
COC(=O)C1=C(c2cc3ccccc3s2)C[C@@H]2CC[C@H]1N2C(=O)NCCO,4.1,,inactive
O=C1NC(=O)N(CCc2ccc(F)cc2)C(=O)/C1=C/C=C/c1ccccc1,0.9,70.4% (active),
CCOC(=O)[C@]12Cc3cc(OC)ccc3[C@H]1N(C(C)C)C(=O)c1ccccc12,1.5,,inactive
CC(=NCC1CCCO1)c1c(O)n(-c2ccccc2)c(=O)[nH]c1=O (stereo not given),0.9,,inactive
c1ccc(CC2CCCCN2)cc1 (stereo not given),0.1,,inactive
C[C@H]1CN([C@@H](C)CO)C(=O)CCCn2nncc2CO[C@H]1CN(C)C(=O)Oc1ccccc1,0.8,,inactive
c1ccc2sc(C3CCCNC3)nc2c1 (stereo not given),1.2,,inactive
CC1CC=CCC12C(=O)NC(=S)NC2=O (stereo not given),11.7,312% (active),
